Measured values as given in PubChem BioAssay AID602393 (Broad Institute, 2012).
Screen size: about 350,000 compounds; about 7,000 (2%) were called active. Shown is part of a subset that was picked to be rich in actives. A number with no mark means an inactive call. Cut-off read from the data, not from the text of the source: active = activation above about 40%; inconclusive = no clear call, values can overlap the other calls; inactive = below that.

Assay: Bmi1 luciferase reporter increase in mESCs, primary screen, esBAF inhibitor project, mouse ES cells, Bmi1 luciferase knock-in, single point (AID 602393);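 note: 0% = median of the plate's neutral control wells and 100% = double that signal; a rise in the Bmi1 reporter signal indicates esBAF inhibition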
Conditions: 24 h, at 12.5 µM, stronger effect = higher value, 100% = twice the neutral-well signal

**Q.** Which reporter increase does the source give for `Cc1noc(C)c1S(=O)(=O)Nc1ccc2c(c1)C(=O)N([C@@H](C)CO)C[C@@H](C)[C@@H](CN(C)Cc1ccccc1)OCCCC[C@H](C)O2` here?
**A.** -1.71%

**Q.** With `Clc1ccc(CN2CCCCCC2)cc1Cl` as the compound, how does the reporter increase read?
**A.** -0.902%

**Q.** With `CCOC(OCC)c1ccc(/C=C\c2nccc(N)n2)cc1` as the compound, how does the reporter increase read?
**A.** 46.6% (active)

**Q.** For `COc1ccccc1CNC(=O)C[C@@H]1C[C@H]2c3cc(NC(=O)CN(C)C)ccc3O[C@H]2[C@@H](CO)O1`, which reporter increase is on record?
**A.** 0.071%

**Q.** For `CO[C@@H]1CN(C)C(=O)c2ccc(NS(=O)(=O)c3ccc(C)cc3)cc2OC[C@@H](C)N(Cc2nccs2)C[C@H]1C`, which reporter increase is on record?
**A.** -3.84%

**Q.** For `COc1cc(/C=C(\C#N)c2nc3ccccc3[nH]2)ccc1O`, which reporter increase is on record?
**A.** 54.9% (active)

**Q.** For `Cc1noc(C)c1S(=O)(=O)N(C)C[C@@H]1OCCCC[C@@H](C)Oc2ccc(NC(=O)c3ccccc3)cc2C(=O)N([C@@H](C)CO)C[C@@H]1C`, which reporter increase is on record?
**A.** 4.85%

**Q.** For `Cc1ccc(S(=O)(=O)/N=C(/Nc2ccc3[nH]c(=O)[nH]c3c2)c2ccccc2)cc1`, which reporter increase is on record?
**A.** 3.61%

**Q.** For `CCNC(=O)C[C@@H]1CC[C@@H]2[C@@H](COc3ccc(NC(C)=O)cc3C(=O)N2C)O1`, which reporter increase is on record?
**A.** -3.06%

**Q.** For `COc1cccc(CNc2nc3nc4c(c(=O)n3[nH]2)CCC4)c1`, which reporter increase is on record?
**A.** -1.38%

**Q.** For `Cc1occc1C(=O)Nc1cccc(Cn2cccn2)c1`, which reporter increase is on record?
**A.** 10.4%

**Q.** Which reporter increase does the source give for `CC1CCCC(C)N1C(=O)CN1CCN(c2nc(-c3ccc(F)cc3)cs2)CC1` (stereo not given) here?
**A.** 7.37%

**Q.** Which reporter increase does the source give for `CCCC(=O)Nc1ccc2c(c1)C(=O)N(C)[C@H]1CC[C@@H](CC(=O)NCc3cccc(F)c3)O[C@H]1CO2` here?
**A.** 11.9%

**Q.** For `COc1ccc(Cc2nnc(NC(=O)c3cc(OC)c(OC)c(OC)c3)s2)cc1OC`, which reporter increase is on record?
**A.** -8.39%

**Q.** With `CCOc1cccc(C(=O)Nc2cnn(Cc3ccccc3)c2)c1` as the compound, how does the reporter increase read?
**A.** 13%

**Q.** Which reporter increase does the source give for `COc1ccc(C2CC(c3cccc(OC)c3)=NN2c2ccc(S(N)(=O)=O)cc2)cc1` (stereo not given) here?
**A.** 4.76%

**Q.** Which reporter increase does the source give for `C[C@@H]1CN([C@H](C)CO)C(=O)c2cc(-c3cccc(F)c3)cnc2O[C@@H]1CN(C)C` here?
**A.** -2.09%

**Q.** Which reporter increase does the source give for `COCc1cn(CC[C@H]2CC[C@H](NC(=O)Cc3cccnc3)[C@H](CO)O2)nn1` here?
**A.** 1.37%

**Q.** With `Cc1ccc(OCc2nc(C#N)c(N3CCCC3)o2)cc1` as the compound, how does the reporter increase read?
**A.** 6.84%

**Q.** Which reporter increase does the source give for `O=C1C(Cc2ccc(O)cc2)NC(=S)N1Cc1ccccc1` (stereo not given) here?
**A.** -6.04%

**Q.** With `N#C/C=C1\Sc2ccccc2C(=O)N1CC(=O)N1CCN(S(=O)(=O)c2ccccc2)CC1` as the compound, how does the reporter increase read?
**A.** 76.9% (active)

**Q.** For `O=C(CC(O)(C(F)(F)F)C(F)(F)F)Nc1ccc(Cl)c(Cl)c1`, which reporter increase is on record?
**A.** -47.8%

**Q.** With `O=C(Nc1cccnc1Cl)c1cc(-c2ccccc2O)on1` as the compound, how does the reporter increase read?
**A.** 65% (active)

**Q.** With `CO[C@H]1CC[C@@H]2CCOc3c(C#N)cccc3C(=O)N(C)C[C@@H](OC)[C@H](C)C(=O)N(C)C[C@H]1O2` as the compound, how does the reporter increase read?
**A.** 3.07%

**Q.** With `O=C(COC(=O)c1ccccc1C(=O)c1ccccc1)c1ccco1` as the compound, how does the reporter increase read?
**A.** -5.33%

**Q.** Which reporter increase does the source give for `CCOC(=O)N1CCN(S(=O)(=O)c2ccc(OC)cc2)CC1` here?
**A.** -4.19%

**Q.** For `COc1ccc(S(=O)(=O)Nc2ccc3c(c2)C(=O)N([C@@H](C)CO)C[C@H](C)[C@H](CN(C)Cc2ccc(C(=O)O)cc2)OCCCC[C@@H](C)O3)cc1`, which reporter increase is on record?
**A.** 6.21%

**Q.** For `COc1ccc(Cc2nc3ccc(C(=O)NCC4CCOCC4)cc3o2)cc1OC`, which reporter increase is on record?
**A.** 21%

**Q.** With `C[C@@H](O)C#Cc1cnc2c(c1)C(=O)N([C@@H](C)CO)C[C@H](C)[C@@H](CN(C)CC1CCCCC1)O2` as the compound, how does the reporter increase read?
**A.** -1.99%

**Q.** Which reporter increase does the source give for `COc1cccc(CNC(=O)C[C@@H]2CC[C@@H]3[C@H](COc4ccc(NC(C)=O)cc4C(=O)N3C)O2)c1` here?
**A.** -1.5%

**Q.** Which reporter increase does the source give for `COC(=O)/C(=C1\Oc2ccc(C(C)(C)C)cc2S1)C(F)(F)F` here?
**A.** 53.4% (active)

**Q.** For `CCOC(=O)c1c(C)[nH]c(C(=O)OCC(=O)c2ccc(OC)cc2OC)c1C`, which reporter increase is on record?
**A.** 6.18%

**Q.** Which reporter increase does the source give for `O=C(C[C@@H]1CC[C@H]2[C@@H](COC[C@H](O)CN2S(=O)(=O)c2ccc(F)cc2)O1)N[C@H]1CCN(Cc2ccccc2)C1` here?
**A.** 5.45%

**Q.** With `C[C@@H]1CCCCO[C@@H](CN(C)C(=O)C2CCCCC2)[C@H](C)CN([C@H](C)CO)C(=O)c2cc(NC(=O)CCC(F)(F)F)ccc2O1` as the compound, how does the reporter increase read?
**A.** 15.7%

**Q.** With `COc1ccc(NC(=O)Nc2ccc3nsnc3c2)cc1` as the compound, how does the reporter increase read?
**A.** 100% (active)

**Q.** With `COc1ccc(OCc2cc(C(=O)NCC3(C)COC3)no2)c(Cl)c1` as the compound, how does the reporter increase read?
**A.** 42.9% (active)

**Q.** With `Cc1nn(-c2ccccc2)c2c1C(c1cccc([N+](=O)[O-])c1)N(c1ccccc1)C(=O)N2` (stereo not given) as the compound, how does the reporter increase read?
**A.** 10.1%

**Q.** For `CC(C)c1ccc(NC(=O)Cn2ncc3ccccc32)cc1`, which reporter increase is on record?
**A.** 61.7% (active)

**Q.** For `CC1CN(Cc2ccccc2)C(=S)NC1=O` (stereo not given), which reporter increase is on record?
**A.** 2.98%

**Q.** With `CCCC(=O)Nc1ccc2c(c1)OC[C@@H](C)N(Cc1ccccc1F)C[C@@H](C)[C@H](OC)CN(C)C2=O` as the compound, how does the reporter increase read?
**A.** -2.03%

**Q.** With `COc1ccccc1-c1cnc2c(c1)C(=O)N([C@H](C)CO)C[C@H](C)[C@@H](CN(C)C(=O)CC1CC1)O2` as the compound, how does the reporter increase read?
**A.** -6.49%

**Q.** Which reporter increase does the source give for `CC(C)C(C)NC(=O)COc1ncnc2ccccc12` (stereo not given) here?
**A.** -6.72%

**Q.** For `CCCNC(=O)N1[C@H](C#N)[C@@H](c2ccccc2)[C@H]1CO`, which reporter increase is on record?
**A.** -3.13%

**Q.** With `CCOc1ccc(NC(=O)C/C(C)=N/NC(=O)Cc2cccs2)cc1` as the compound, how does the reporter increase read?
**A.** -1.12%

**Q.** For `Clc1ccc(-c2csc(-c3ccncc3)n2)cc1`, which reporter increase is on record?
**A.** 51.5% (active)

**Q.** For `CC(C)(C)OC(=O)N1CCC(C(=O)Nc2cccc(C(=O)NCCc3ccccc3)c2)CC1`, which reporter increase is on record?
**A.** 24.1%

**Q.** With `O=C(CNC(=O)c1ccco1)NNC(=O)c1ccc(Br)cc1` as the compound, how does the reporter increase read?
**A.** -0.872%

**Q.** For `C[C@@H]1CN([C@H](C)CO)C(=O)c2cc(C#CC3CC3)cnc2O[C@H]1CN(C)C(=O)CC1CC1`, which reporter increase is on record?
**A.** 3.96%

**Q.** With `O=C(c1cc2c(s1)CCC2)N1CCN(c2ccccc2)CC1` as the compound, how does the reporter increase read?
**A.** 6.19%

**Q.** Which reporter increase does the source give for `COCCN(C[C@H]1[C@@H](c2ccccc2)[C@H](CO)N1C(=O)C1CCC1)C(C)=O` here?
**A.** -2.98%
